{"source": "PubChem BioAssay (NCATS)", "note": "Inconclusive results are not listed. Entries that show only a call come without a potency. Calls of active or inactive are those of the source. Calls follow the shape of the dose curve; as a rule, active = well fitted inhibition curve with a large enough effect; inconclusive = small, poorly fitted or top-dose-only effect; inactive = flat fitted curve, though single readings scatter."}
{"system": "CP203", "experiment": "qHTS profiling for inhibitors of Plasmodium falciparum proliferation (AID 504749); also: nearly all actives have a fitted effect of over 60% in size", "settings": "P. falciparum in erythrocytes, SYBR Green DNA, 72 h; series mostly up to 28.7 µM", "outline": "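P. falciparum-infected erythrocytes (0.3% parasitemia, 2.5% hematocrit) incubated with compound 72 h at 37 C, 5% CO2. Parasite DNA detected by SYBR Green after lysis, overnight at room temperature; normalised to 0.29 uM artemisinin and DMSO.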"}
{"smiles": "NC(=O)NNc1ccccc1", "Potency": "inactive"}
{"smiles": "O=C(O)[C@@H]1CSCN1", "Potency": "inactive"}
{"smiles": "CCCc1c(OCCCCc2nn[nH]n2)ccc(C(C)=O)c1O", "Potency": "inactive"}
{"smiles": "COc1ccc2[nH]c(S(=O)Cc3ncc(C)c(OC)c3C)nc2n1", "note": "(stereo unspecified)", "Potency": "inactive"}
{"smiles": "CCn1cc(C(=O)O)c(=O)c2cnc(N3CCNCC3)nc21", "Potency": "inactive"}
{"smiles": "O=C1O[C@H]([C@@H](O)CO)C(O)=C1O", "Potency": "inactive"}
{"smiles": "O=S(=O)(O)c1cc(I)c(O)c2ncccc12", "Potency": "inactive"}
{"smiles": "CC1=C(CC(=O)O)c2cc(F)ccc2/C1=C\\c1ccc(S(C)=O)cc1", "note": "(stereo unspecified)", "Potency": "inactive"}
{"smiles": "CCOC(=O)c1ccc(O)cc1", "Potency": "inactive"}
{"smiles": "O=C(O)c1ccccn1", "Potency": "inactive"}
{"smiles": "Cc1cc(O)cc2c1O[C@](C)(CCC[C@H](C)CCC[C@H](C)CCCC(C)C)CC2", "Potency": "inactive"}
{"smiles": "NCC(=O)CCC(=O)O", "Potency": "inactive"}
{"smiles": "CC(C)(C)C(=O)NCCCC(=O)O", "Potency": "inactive"}
{"smiles": "CCC(=O)Nc1ccc(O)cc1", "Potency": "inactive"}
{"smiles": "COc1ccc(Cl)cc1C(=O)NCCc1ccc(S(=O)(=O)NC(=O)NC2CCCCC2)cc1", "Potency": "inactive"}
{"smiles": "O=C1NC(=O)[C@@]2(CCOc3ccc(F)cc32)N1", "Potency": "inactive"}
{"smiles": "O=Cc1ccccc1C=O", "Potency": "inactive"}
{"smiles": "CC(O)CN(CCN(CC(C)O)CC(C)O)CC(C)O", "note": "(stereo unspecified)", "Potency": "inactive"}
{"smiles": "Cc1ccc(C(C)C)cc2c(C)ccc1-2", "Potency": "inactive"}
{"smiles": "Nc1nc2c(ncn2CCC(CO)CO)c(=O)[nH]1", "Potency": "inactive"}
{"smiles": "NCCNCCNCCN", "Potency": "inactive"}
{"smiles": "CC1(C)OC(=O)NC1=O", "Potency": "inactive"}
{"smiles": "CCCCN(CCCC)CCCOC(=O)c1ccc(N)cc1", "Potency": "inactive"}
{"smiles": "CCCOC(=O)c1ccccc1", "Potency": "inactive"}
{"smiles": "CC12CCC(CC1)C(C)(C)O2", "Potency": "inactive"}
{"smiles": "CC(=O)Nc1ccc(/C=N/NC(N)=S)cc1", "Potency": "inactive"}
